Source: PubChem BioAssay
A selection: hits, their analogues and other compounds. The true share with any hit is near 4.8%.
MPTP inh = permeability transition pore inhibition. inhibition, % at 10 µM. 1.4% of 360,000 active. isolated mouse mitochondria, Ca2+ swelling absorbance, 30 min. AID 602449;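 active = inhibition of 50% or more, scaled per plate between neutral and stimulator controls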;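 note: 0% = DMSO wells given calcium and 100% = 1 mM EGTA wells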
Calb FLC = C. albicans growth modulation with fluconazole. C. albicans CaCi-2 (fluconazole-resistant clinical isolate) + fluconazole, Alamar Blue growth, 48 h. growth inhibition, % (test concentration not listed). 0.57% of 300,000 active. AID 1979;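 active = growth inhibition above about 58% in most replicates, limit read from the data, passing the limit was not always enough; inconclusive = exactly half the replicates above a set limit; inactive = most replicates below a set limit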;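 note: all wells also contain fluconazole at 8 µg/ml as a sub-toxic cotreatment; 0% = median of DMSO wells and 100% = median of geldanamycin control wells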
Mdm2 MdmX PPI = disrupts the human Mdm2-MdmX interaction; 3% of 330,000 active; inhibition, % at 8 µM; O15151+Q00987; SaOS-2 split-luciferase Mdm2/MdmX complementation, luminescence;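 active = inhibition of at least 50% at 8 µM in the primary screen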
Beta cell apopt = beta cell apoptosis inhibition | protection from apoptosis, % (no concentration beside the values) | INS-1E cytokine-induced death, ATP luminescence, 48 h; percent of positive-control rescue, neutral wells zero | AID 435005 | 0.8% of 300,000 active;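 active = Every replicate reaches about 75%, or at least half do and their mean reaches it too, limit read from the data; inconclusive = At least half of replicates reach the limit but their mean does not; inactive = Under half of replicates reach the limit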;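 note: 0% = cytokine-treated negative control wells and 100% = positive control rescue; higher means more ATP so stronger rescue from cytokine killing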
CSC inhib = blocks cancer stem cells. cancer stem cell-like cells viability, luminescence. inhibition, % at 7.5 µM. 1.1% of 300,000 active. AID 2717; in the data active = inhibition above about 75%; inconclusive = no clear call, values can overlap the other calls; tested in HMLE shEcad cells
MPTP counter = mitochondrial membrane potential, counter-screen. isolated mitochondria, Rhodamine 123 fluorescence. shares compounds with MPTP inh. inhibition, % at 10 µM. 78% of 5,000 active. AID 624504; in the data active = inhibition above about 22%;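 note: 0% = DMSO vehicle and 100% = positive control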
MPTP abs DR = dose response confirmation of mitochondrial permeability transition pore inhibitors | isolated mitochondria swelling, absorbance | 58% of 780 active | IC50, µM | shares compounds with MPTP inh; in the data active = IC50 below about 20 µM
MPTP counter DR = MPTP inhibitor counter-screen activity, dose response; shares compounds with MPTP inh; 49% of 780 active; IC50, µM; isolated mitochondria counterscreen, fluorescence read-out; in the data active = IC50 below about 80 µM
Numbers without * were called inactive; i = inactive; ? = inconclusive; · = no result shown.

SMILES	MPTP inh	Calb FLC	Mdm2 MdmX PPI	Beta cell apopt	CSC inhib	MPTP counter	others
COC(=O)Cn1c2ccc(OC)cc2c2nc3ccccc3nc21	3.3	?	41.5	-2.6	-11.3	·
O=C1CC(c2cccnc2)c2cc3c(cc2N1)OCCO3 (stereo not given)	1.7	0.8	0.9	1.8	-2.3	·
Cc1ccc(-n2cc3c(-c4cccc(Br)c4)nnc(C)c3n2)cc1	53.7*	26.5	-7.0	1.9	25.5	2.4	MPTP abs DR=i;MPTP counter DR=29.4*
CCOc1cccc(C(=O)NC2CCCCC2)c1	0.2	6.5	-37.0	1.1	-0.9	·
Cc1ccc(Nc2nnc(SC(C)C(=O)NCC3CCCO3)s2)cc1 (stereo not given)	-0.7	·	15.9	-1.8	-7.8	·
C=C1C[C@H](O)[C@@H]2[C@H](OC(=O)[C@H]2C)[C@H]2[C@H](C)[C@@H](O)C[C@@H]12	-2.0	·	0.3	-3.5	-6.4	·
Cc1cc(C)nc(/N=C(\N)Nc2ccc(CC(=O)OC(C)C)cc2)n1	50.2*	-9.6	-2.5	·	6.3	58.6*
COc1cc([N+](=O)[O-])ccc1NC(=O)Nc1ccc2c(c1)OCCO2	2.0	-16.9	-6.3	10.7	-5.7	·
CSCCC(C(=O)NCc1ccccc1)n1c(Cc2cc(F)cc(F)c2)nc2ccccc21 (stereo not given)	2.1	·	·	·	·	·
O=C(CCCCN1CCCCC1)c1ccc2c(c1)Cc1ccccc1-2	94.7*	0.9	0.7	44.2	-9.1	81.2*
CC(O)(CS(=O)(=O)Cc1ccc(Cl)cc1)C(=O)Nc1cccc(C(F)(F)F)c1 (stereo not given)	1.6	8.5	-28.8	-10.9	15.9	·
CCN(CC)c1ncnc2c1ncn2Cc1c(Cl)cccc1Cl	10.8	-9.1	-18.3	13.7	25.1	·
COc1cc2c3nnc(-c4ccccc4)c-3cn(Cc3ccc(F)cc3)c2cc1OC	13.9	4.9	45.8	-27.2	7.2	·
O=C(Nc1cccnc1Cl)c1cc(-c2cccc(O)c2)on1	81.0*	3.7	6.4	-3.3	5.9	-7.1	MPTP abs DR=>100;MPTP counter DR=>80
Cc1ccc(S(=O)(=O)NCc2ccncc2)cc1C	77.0*	28.9	14.8	89.5*	-11.3	76.4*
Cc1ccc2oc(-c3ccc(NC(=O)CC(C)C)cc3)nc2c1	5.6	-8.7	-54.4	5.9	8.4	·
C/C(=N\NC(=O)c1ccccc1O)C1C(=O)c2ccccc2C1=O	64.2*	-3.6	21.1	32.0	47.9	69.6*
CCC(C)c1ccc2oc(-c3ccc(NC(=O)c4ncn[nH]4)cc3)nc2c1 (stereo not given)	0.6	64.7	9.7	9.4	61.6	·
O=C(NC(NC(=S)Nc1cc(Cl)ccc1Cl)C(Cl)(Cl)Cl)c1ccco1 (stereo not given)	81.9*	-18.7	3.6	-0.1	-1.1	72.5*
N#CCCn1nc(-c2ccc(Br)cc2)cc1Nc1ccccc1NC(=O)C(F)(F)F	95.0*	1.1	-6.7	-3.7	4.3	83.7*
COc1cccc(OC)c1C(=O)NCCc1ccccc1	-0.3	-12.5	1.9	0.1	-18.9	·
CCOc1ccc2[nH]c3c(NCCCOC)ncnc3c2c1	0.6	-1.6	-65.4	-3.8	-4.0	·
CCOc1ncccc1C(=O)Nc1cccc(S(=O)(=O)N2CCOCC2)c1	-2.5	·	-7.2	-2.6	-32.9	·
CCOC(=O)C1=CNS(=O)(=O)NC1c1ccc(Br)cc1F (stereo not given)	-0.2	·	32.0	·	·	·
CCc1nc(NCCN)c(C#N)c2c1CSC(C)(C)C2	80.4*	-6.8	12.7	·	-3.7	-9.7	MPTP abs DR=16.9*;MPTP counter DR=>80
O=C(CCN1CCN(Cc2ccccc2)CC1)Nc1ccc(OCc2ccccc2)cc1	85.6*	-13.1	19.5	7.8	33.6	17.0	MPTP abs DR=7.34*;MPTP counter DR=13.1*
CCOc1cc(CNCc2ccncc2)cc(Br)c1OCc1ccccc1F	61.2*	-1.4	-20.0	28.0	-25.9	75.7*
Cn1c(C(=O)NCC2CCCO2)cc2oc3ccccc3c21 (stereo not given)	-5.6	5.1	-102.9	-4.0	-1.8	·
COc1ccc(C(=O)N2CCN(c3ccc([N+](=O)[O-])c(NCCc4ccc(OC)c(OC)c4)c3)CC2)cc1	85.0*	2.5	22.2	106.5*	8.4	15.5	MPTP abs DR=6.01*;MPTP counter DR=<2.5*
